Reference: PubChem BioAssay (Tox21)
Inconclusive results are not listed. Active and inactive are the calls of the source. Unless noted, calls follow the shape of the full dose curve.

What was measured:
[1] = Nuclear factor erythroid 2-related factor 2/antioxidant responsive element (Nrf2/ARE) small molecule agonists: qHTS cell viability counter screen in human keratinocytes (AID 1919968; active = well fitted curve in the direction sought with a large enough effect in the repeat runs; an effect the other way counts as inactive or inconclusive; also: nearly all actives have a fitted effect of over 55% in size)
Outline: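 Parallel cytotoxicity read: KeratinoSens HaCaT cells, compound treatment 23 h, viability by CellTiter-Fluor fluorescence 1 h post-reagent.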

[2] = Nuclear factor erythroid 2-related factor 2/antioxidant responsive element (Nrf2/ARE) small molecule agonists: luciferase reporter gene qHTS assay in human keratinocytes (AID 1919969); also: nearly all actives have a fitted effect of over 35% in size
[3] = target: Gonadotropin-releasing hormone receptor (Homo sapiens) (UniProt P30968); experiment: Human gonadotropin-releasing hormone receptor (GnRHR) small molecule agonists, calcium flux assay in GnRHR-HEK293 cells (AID 1920063); also: nearly all actives have a fitted effect of over 35% in size
Sequence of Gonadotropin-releasing hormone receptor (Homo sapiens) (P30968 whole entry, looked up): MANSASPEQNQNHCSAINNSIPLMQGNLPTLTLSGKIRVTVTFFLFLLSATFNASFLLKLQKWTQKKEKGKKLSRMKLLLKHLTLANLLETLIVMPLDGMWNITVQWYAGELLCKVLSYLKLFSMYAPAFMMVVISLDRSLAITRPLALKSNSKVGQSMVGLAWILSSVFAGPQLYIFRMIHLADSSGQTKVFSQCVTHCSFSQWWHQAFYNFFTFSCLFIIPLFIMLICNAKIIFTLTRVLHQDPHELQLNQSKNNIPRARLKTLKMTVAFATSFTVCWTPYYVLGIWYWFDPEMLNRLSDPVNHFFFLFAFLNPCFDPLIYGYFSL
Outline: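 Calcium flux, agonist mode, human GnRHR stably integrated in HEK293; dye 1 h at 37 C before compound; Ex/Em=480/540 kinetic read, 3 min; 15 concentrations, triplicate.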

[4] = target: KiSS-1 receptor (Homo sapiens) (UniProt Q969F8); experiment: Human kisspeptin (KISS1R) small molecule agonists, calcium flux assay in KISS1R-HEK293 cells (AID 1920064; active = well fitted curve in the direction sought with a large enough effect in the repeat runs; an effect the other way counts as inactive or inconclusive)
Sequence of KiSS-1 receptor (Homo sapiens) (Q969F8 whole entry, looked up): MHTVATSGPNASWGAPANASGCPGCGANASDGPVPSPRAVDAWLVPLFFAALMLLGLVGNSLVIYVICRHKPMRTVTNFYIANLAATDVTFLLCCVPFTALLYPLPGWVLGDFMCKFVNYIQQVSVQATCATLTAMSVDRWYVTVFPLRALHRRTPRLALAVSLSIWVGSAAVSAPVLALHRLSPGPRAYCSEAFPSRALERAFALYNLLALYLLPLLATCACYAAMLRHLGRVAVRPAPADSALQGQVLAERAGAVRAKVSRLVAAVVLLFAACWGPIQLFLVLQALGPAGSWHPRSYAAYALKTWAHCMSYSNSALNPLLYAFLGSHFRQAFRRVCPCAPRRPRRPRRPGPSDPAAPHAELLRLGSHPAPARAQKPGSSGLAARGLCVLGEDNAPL
Outline: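 Triplicate 15-concentration series were applied to dye-loaded human KISS1R HEK293 cells, and agonist-evoked calcium fluorescence was captured for 3 min.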

[5] = G protein-coupled receptor (GPCR) small molecule agonists, calcium flux assay: HEK293 wild type cell line counter screen (AID 1920065)
Outline: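 Non-specific calcium responders were flagged by adding DMSO-dissolved compounds to dye-loaded cells and reading 480/540 nm fluorescence each second for 3 min; ATP served as positive control.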

[6] = p53 small molecule agonists, cell-based qHTS assay with human liver microsomes (AID 1963577)
Outline: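 Fluorescence of the beta-lactamase reporter in p53RE-bla cells, detected with LiveBLAzer substrate (2 h, room temperature, dark), served as the read-out after 16 h compound exposure at 37 C with human liver microsomes and NADPH, each 0.5 mg/mL final.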

[7] = p53 small molecule agonists, cell-based qHTS assay with rat liver microsomes (AID 1963578)
Outline: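 Cells carrying a p53 response element–beta-lactamase reporter were plated and rested 5 h, then dosed with compound in DMSO plus rat liver microsomes and NADPH, each at 0.5 mg/mL final. After 16 h at 37 C, LiveBLAzer substrate was added for 2 h.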

[8] = p53 small molecule agonists, cell-based qHTS assay with human liver microsomes: qHTS cell viability counter screen (AID 1963579); also: nearly all actives have a fitted effect of over 45% in size
Outline: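 Cytotoxicity counter screen: p53RE-bla, 4,000 cells/well; 5 h settle, 37 C/5% CO2; cpd + HLM 0.5 mg/mL + NADPH 0.5 mg/mL (final); 16 h, 37 C; CellTiter-Glo, 30 min RT, luminescence.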

[9] = p53 small molecule agonists, cell-based qHTS assay with rat liver microsomes: qHTS cell viability counter screen (AID 1963580); also: nearly all actives have a fitted effect of over 45% in size
Outline: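 Cytotoxicity counter screen: intracellular ATP measured by CellTiter-Glo luminescence in the same wells as the beta-lactamase reporter read, on HCT-116 p53RE-bla cells exposed 16 h at 37 C to compounds with rat liver microsomes and NADPH, each 0.5 mg/mL final.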

[10] = p53 small molecule agonists, cell-based qHTS assay: qHTS cell viability counter screen (AID 1963581); also: nearly all actives have a fitted effect of over 45% in size
Outline: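 Multiplexed with the reporter read, a CellTiter-Glo step (30 min, room temperature) gauges ATP-based viability of HCT-116 p53RE-bla cells after 16 h compound incubation at 37 C.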

[11] = p53 small molecule agonists, cell-based qHTS assay (AID 1963582; active = well fitted activation curve with a large enough effect in the signal ratio in the repeat runs, not every such curve was filed as active; the % refers to the signal ratio)
Outline: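 Beta-lactamase reporter cells (p53RE-bla) treated with compounds for 16 h at 37 C; FRET substrate, 2 h, room temperature; fluorescence intensity.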

[12] = target: 5-hydroxytryptamine receptor 2A (Homo sapiens) (UniProt P28223); experiment: 5-hydroxytryptamine receptor 2A (HTR2A) small molecule antagonists, cell-based qHTS assay (AID 1963586); also: nearly all actives have a fitted effect of over 45% in size
Sequence of 5-hydroxytryptamine receptor 2A (Homo sapiens) (P28223 whole entry, looked up): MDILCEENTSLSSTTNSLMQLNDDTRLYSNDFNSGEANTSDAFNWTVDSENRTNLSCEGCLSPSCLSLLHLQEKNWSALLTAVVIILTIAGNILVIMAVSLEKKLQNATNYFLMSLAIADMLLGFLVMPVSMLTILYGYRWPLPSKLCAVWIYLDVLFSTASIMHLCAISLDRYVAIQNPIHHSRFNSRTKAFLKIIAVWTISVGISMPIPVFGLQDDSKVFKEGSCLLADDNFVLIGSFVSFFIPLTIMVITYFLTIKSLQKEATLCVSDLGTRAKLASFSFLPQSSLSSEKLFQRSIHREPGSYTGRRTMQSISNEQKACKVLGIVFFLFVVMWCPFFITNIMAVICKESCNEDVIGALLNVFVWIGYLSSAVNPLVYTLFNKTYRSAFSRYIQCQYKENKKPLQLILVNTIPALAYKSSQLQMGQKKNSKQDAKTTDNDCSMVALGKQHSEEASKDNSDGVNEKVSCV
Outline: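 CHO cells stably expressing human HTR2A were plated for 18 h at 37 C, then loaded with calcium dye for 1 h. Compounds were preincubated 5 min at room temperature before DOI (4 nM solution) was added. Kinetic fluorescence was read for 3 min.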

[13] = target: 5-hydroxytryptamine receptor 2A (Homo sapiens) (UniProt P28223); experiment: 5-hydroxytryptamine receptor 2A (HTR2A) small molecule agonists, cell-based qHTS assay (AID 1963587); also: nearly all actives have a fitted effect of over 30% in size
Outline: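 CHO cells stably expressing human HTR2A, plated 18 h, loaded with calcium dye 1 h at 37 C. Agonist mode: compounds added and intracellular calcium fluorescence recorded kinetically for 2 min at 1 sec intervals.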

[14] = target: Muscarinic acetylcholine receptor M1 (Homo sapiens) (UniProt P11229); experiment: Cholinergic receptor muscarinic 1 (CHRM1) small molecule antagonists, cell-based qHTS assay (AID 1963588); also: nearly all actives have a fitted effect of over 40% in size
Sequence of Muscarinic acetylcholine receptor M1 (Homo sapiens) (P11229 whole entry, looked up): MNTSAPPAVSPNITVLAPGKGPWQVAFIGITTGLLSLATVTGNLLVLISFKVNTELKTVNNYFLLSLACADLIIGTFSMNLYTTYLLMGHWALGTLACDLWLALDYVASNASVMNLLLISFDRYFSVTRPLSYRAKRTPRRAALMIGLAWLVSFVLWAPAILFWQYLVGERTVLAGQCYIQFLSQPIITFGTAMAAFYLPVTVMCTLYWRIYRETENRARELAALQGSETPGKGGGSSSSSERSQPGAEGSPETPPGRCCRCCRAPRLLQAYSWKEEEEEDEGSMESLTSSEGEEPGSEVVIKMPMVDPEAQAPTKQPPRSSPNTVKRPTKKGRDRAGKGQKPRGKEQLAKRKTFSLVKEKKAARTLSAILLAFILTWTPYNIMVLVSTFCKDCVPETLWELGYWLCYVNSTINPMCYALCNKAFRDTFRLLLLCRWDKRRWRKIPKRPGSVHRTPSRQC
Outline: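 Compounds were tested at 15 concentrations in three independent runs. Dye-loaded CHRM1-CHO cells were exposed 5 min at room temperature before stimulation by acetylcholine added at 50nM. Intracellular calcium was read kinetically on FDSS for 3 min.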

[15] = target: Muscarinic acetylcholine receptor M1 (Homo sapiens) (UniProt P11229); experiment: Cholinergic receptor muscarinic 1 (CHRM1) small molecule agonists, cell-based qHTS assay (AID 1963589); also: nearly all actives have a fitted effect of over 35% in size
Outline: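 qHTS, 15-point titration, 3 independent runs: compounds pin-transferred onto dye-loaded CHRM1-CHO cells (human M1), calcium fluorescence followed every second to detect agonism.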

[16] = cAMP Responsive Elements (CRE) small molecule agonists, cell-based qHTS assay (AID 1963590)
Outline: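 Quantitative HTS for CRE agonists: HEK 293T CRE-bla cells, overnight plating, 3 h compound incubation at 37 C/5% CO2, then 2 h room-temperature LiveBLAzer B/G FRET substrate loading.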

[17] = cAMP Responsive Elements (CRE) small molecule antagonists, cell-based qHTS assay (AID 1963591; active = well fitted inhibition curve with a large enough effect in the signal ratio in the repeat runs, not every such curve was filed as active; the % refers to the signal ratio)
Outline: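 Fluorescence intensity from cleaved LiveBLAzer B/G substrate (2 h, room temperature) quantified CRE-bla activity in HEK 293T cells exposed 3 h to compound with 0.25 uM final NKH477.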

[18] = target: Beta-2 adrenergic receptor (Homo sapiens) (UniProt P07550); experiment: Adrenergic beta2 receptor (ADRB2) small molecule antagonists, cell-based qHTS assay (AID 1963592); also: series mostly up to about 92 µM; nearly all actives have a fitted effect of over 50% in size
Sequence of Beta-2 adrenergic receptor (Homo sapiens) (P07550 whole entry, looked up): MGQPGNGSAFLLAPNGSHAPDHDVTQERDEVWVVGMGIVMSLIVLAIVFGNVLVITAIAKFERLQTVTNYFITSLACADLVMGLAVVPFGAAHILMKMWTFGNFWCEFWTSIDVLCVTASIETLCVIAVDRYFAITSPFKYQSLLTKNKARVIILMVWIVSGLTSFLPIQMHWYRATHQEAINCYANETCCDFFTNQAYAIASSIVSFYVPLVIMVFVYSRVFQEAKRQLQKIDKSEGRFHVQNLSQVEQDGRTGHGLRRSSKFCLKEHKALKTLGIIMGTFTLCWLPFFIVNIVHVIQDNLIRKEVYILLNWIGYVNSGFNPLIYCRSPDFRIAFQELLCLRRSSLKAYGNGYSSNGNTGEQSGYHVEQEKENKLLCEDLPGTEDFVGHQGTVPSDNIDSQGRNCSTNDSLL
Outline: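 Assay format: CHO-ADRB2 cells, 18-20hr seeding at 37C/5% CO2, then compound plus 1nM isoproterenol agonist mix for 0.5hr RT. Homogeneous time-resolved fluorescence cAMP detection after 1hr, expressed as 665/615 nm ratio.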

[19] = target: Beta-2 adrenergic receptor (Homo sapiens) (UniProt P07550); experiment: Adrenergic beta2 receptor (ADRB2) small molecule agonists, cell-based qHTS assay (AID 1963593);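 also: CHO cells stably overexpressing human ADRB2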
Outline: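 CHO cells stably over-expressing ADRB2 were plated overnight at 37C, then dosed with compounds plus a stimulation mix containing 100uM IBMX and 25uM Ro-20-1724 for 0.5hr at room temperature. cAMP was measured by HTRF competition, 1hr.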

[20] = target: D(2) dopamine receptor (Homo sapiens) (UniProt P14416); experiment: Dopamine D2 receptor (DRD2) small molecule agonists, cell-based qHTS assay (AID 1963594); also: nearly all actives have a fitted effect of over 35% in size
Sequence of D(2) dopamine receptor (Homo sapiens) (P14416 whole entry, looked up): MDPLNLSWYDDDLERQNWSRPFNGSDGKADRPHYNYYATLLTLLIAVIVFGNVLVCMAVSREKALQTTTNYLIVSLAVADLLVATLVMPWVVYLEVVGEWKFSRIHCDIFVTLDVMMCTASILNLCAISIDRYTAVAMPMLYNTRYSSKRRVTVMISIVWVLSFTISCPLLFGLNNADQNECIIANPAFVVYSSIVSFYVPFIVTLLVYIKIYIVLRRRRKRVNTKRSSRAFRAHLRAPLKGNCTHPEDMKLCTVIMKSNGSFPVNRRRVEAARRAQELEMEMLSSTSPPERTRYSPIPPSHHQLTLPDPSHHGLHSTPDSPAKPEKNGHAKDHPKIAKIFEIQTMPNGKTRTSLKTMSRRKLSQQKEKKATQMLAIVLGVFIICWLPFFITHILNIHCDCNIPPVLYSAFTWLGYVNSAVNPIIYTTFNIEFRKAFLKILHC
Outline: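 HEK293 cells stably expressing human DRD2, pre-treated with PDE inhibitor Ro20-1724 (0.1 mM final) and compound 10 min at room temperature, then stimulated with NKH477 (200nM […]) for 30 min. cAMP read by HTRF (665/620 nm).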

Measured: Potency

COc1ccc2c(c1)CCCC2=O
not listed: [20]
inactive: all other assays above

CC(=O)NCc1c(I)c(NC(C)=O)c(I)c(C(=O)O)c1I
inactive: all assays above

Nc1nccs1
inactive: all assays above

NNC(=O)c1cccc(C(=O)NN)c1
not listed: [20]
inactive: all other assays above

CC(=O)N[C@@H](CC(C)C)C(=O)O
inactive: all assays above

CCCOCCOCCOCCO
inactive: all assays above

CC(C)CCCC(C)N (stereo not given)
not listed: [18] | [19] | [20]
inactive: all other assays above
